Measurements reported in the supplement of paper PMC8371130.
Counter-ions that a name gives are not always drawn.

Test system: HL-1
Assay: relative cell viability (CellTiter-Glo) vs DMSO control (% of DMSO control); higher = more viable cells
How it was run: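 HL-1 mouse atrial cardiomyocytes were plated in 384-well plates at 1000 cells per well together with compounds at 40, 200, 1000 or 5000 nM in 0.01% DMSO. One day later, cells went to a hypoxic workstation (1% O2) for 48 h, then were reoxygenated for 24 h in a normal incubator, or stayed in normoxia for the same time. Cell viability was read by CellTiter-Glo luminescence and normalised to vehicle-treated control cells.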

[1] = oxygen condition: hypoxia 48 h (1% O2) + reoxygenation 24 h, 40 nM
[2] = oxygen condition: hypoxia 48 h (1% O2) + reoxygenation 24 h, 200 nM
[3] = oxygen condition: hypoxia 48 h (1% O2) + reoxygenation 24 h, 1000 nM
[4] = oxygen condition: hypoxia 48 h (1% O2) + reoxygenation 24 h, 5000 nM
[5] = oxygen condition: normoxia 72 h, 40 nM
[6] = oxygen condition: normoxia 72 h, 200 nM
[7] = oxygen condition: normoxia 72 h, 1000 nM
[8] = oxygen condition: normoxia 72 h, 5000 nM

SMILES	relative cell viability [1]	relative cell viability [2]	relative cell viability [3]	relative cell viability [4]	relative cell viability [5]	relative cell viability [6]	relative cell viability [7]	relative cell viability [8]
Nc1nc(CC(=O)Nc2ccc(CCNC[C@H](O)c3ccccc3)cc2)cs1 [Mirabegron]	112	110	111	112	103	104	113	129
COc1ccc(CN(CCN(C)C)c2ccccn2)cc1 [Pyrilamine Maleate]	102	99.1	101	112	99.5	106	99.9	124
Oc1ccc(OC2CCCCO2)cc1 (stereo unspecified) [Deoxyarbutin]	103	104	107	113	103	102	113	109
Nc1ncn([C@H]2C[C@H](O)[C@@H](CO)O2)c(=O)n1 [Decitabine]	103	104	94.1	65.4	101	104	91.2	58.2
NS(=O)(=O)c1cc2c(cc1Cl)NCNS2(=O)=O [Hydrochlorothiazide]	103	106	110	106	110	107	107	115
CCCNC(C)C(=O)Nc1ccccc1C (stereo unspecified) [Prilocaine]	96.7	101	105	104	92.2	92.1	92.3	97.4
CCCC(=O)O[C@]1(C(=O)COC(C)=O)CC[C@H]2[C@@H]3C[C@H](F)C4=CC(=O)C=C[C@]4(C)[C@@]3(F)[C@@H](O)C[C@@]21C [Difluprednate]	83.3	93.3	92.2	102	90.8	89	94.4	102
CCN1CC(CCN2CCOCC2)C(c2ccccc2)(c2ccccc2)C1=O (stereo unspecified) [Doxapram HCl]	102	104	100	107	116	103	106	112
CC[C@H](C)C(=O)O[C@H]1C[C@H](O)C=C2C=C[C@H](C)[C@H](CC[C@@H](O)C[C@@H](O)CC(=O)O)[C@H]21 [Pravastatin sodium]	99.1	94.4	84.7	19.8	96.8	95.9	70.7	6.81
OCC(CO)N[C@H]1C[C@](O)(CO)[C@@H](O)[C@H](O)[C@H]1O [Voglibose]	109	117	113	113	105	114	116	115
O=P(O)(O)C(O)(Cc1cccnc1)P(=O)(O)O [Risedronate sodium]	103	112	107	122	111	107	121	116
C#C[C@]1(O)CC[C@H]2[C@@H]3CCC4=CC(=O)CC[C@@H]4[C@H]3CC[C@@]21CC [Levonorgestrel]	110	115	104	112	107	104	111	111
C[C@]12CC[C@@H]3c4ccc(O)cc4CC[C@H]3[C@@H]1CC[C@@H]2O [Estradiol]	105	98.2	100	94	101	103	100	100
CS(=O)(=O)c1ccc(C(=O)Nc2ccc(Cl)c(-c3ccccn3)c2)c(Cl)c1 [Vismodegib]	103	107	108	117	104	110	114	112
Cc1cn(-c2cc(NC(=O)c3ccc(C)c(Nc4nccc(-c5cccnc5)n4)c3)cc(C(F)(F)F)c2)cn1 [Nilotinib]	101	81.4	107	111	105	104	104	108
CC[C@H]1OC(=O)[C@H](C)[C@@H](O[C@H]2C[C@@](C)(OC)[C@@H](O)[C@H](C)O2)[C@H](C)[C@@H](O[C@@H]2O[C@H](C)C[C@H](N(C)C)[C@H]2O)[C@](C)(O)C[C@@H](C)/C(=N\OCOCCOC)[C@H](C)[C@@H](O)[C@]1(C)O [Roxithromycin]	101	106	101	106	101	100	103	112
NS(=O)(=O)c1cc2c(cc1Cl)NC(C(Cl)Cl)NS2(=O)=O (stereo unspecified) [Trichlormethiazide]	109	109	118	119	107	115	112	114
